38 compounds from PubChem BioAssay (EPA / NIEHS) can be followed below.

As usually defined, the AC50 is the concentration at which the activity in the assay is half-maximal.

Several values for one entry are separate records, joined by “and”; a condition that tells them apart may be missing. Identical values can stand only once. A structure can be active in one record and inactive in another. Activity calls are given as the source filed them. Rule for the calls: active = hit-call score of the fitted dose curve at least 0.9, where 1 is the maximum; inactive = score below 0.9.

The experiment can be described thus: BSK_SAg_PBMCCytotoxicity: PBMC Cytotoxicity Assessment in the BioMAP Diversity Plus: SAg Assay (AID 2283093).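 Note: fitted both ways against DMSO so a hit may be loss or gain of signal.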 The note with it: primary human HUVEC with PBMC. As for the experimental part:
BSK_SAg is a cell-based, multiplexed-readout assay that uses umbilical vein endothelium and peripheral blood mononuclear cells, a human vascular primary cell co-culture, with measurements taken at 24 hours after chemical dosing in a 96-well plate.BSK_SAg_PBMCCytotoxicity is an assay component measured in the BSK_SAg assay. It measures Alamar blue related to cell death using Alamar Blue Reduction technology.Data from the assay component BSK_SAg_PBMCCytotoxicity was analyzed into 1 assay endpoint. This assay endpoint, BSK_SAg_PBMCCytotoxicity, was analyzed with bidirectional fitting relative to DMSO as the negative control and baseline of activity. Using a type of viability reporter, gain or loss-of-signal activity can be used to understand changes in the viability. Furthermore, this assay endpoint can be referred to as a secondary readout, because this assay has produced multiple assay endpoints where this one serves a viability function. To generalize the intended target to other relatable targets, this assay endpoint is annotated to the cell cycle intended target family, where the subfamily is cytotoxicity.
The levels of cell surface (or secreted, indicated by the prefix "s") biomarker endpoints were measured by ELISA. Overt cytotoxicity to cells in confluent adherent cultures (all systems other than the BT system) was assessed by measuring total protein levels using sulforhodamine B (SRB) staining in parallel cultures at the time of biomarker measurements, indicated as SRB endpoints. For proliferation assays for adherent cell types, individual cell types are cultured at sub-confluence and relative cell numbers quantified by SRB staining at time points optimized for each system (48 h: 3C and CASM3C systems; 72 h: BT and HDF3CGF systems; 96 h: SAg system). SRB was performed by staining cells with 0.1% SRB after fixation with 10% TCA and reading wells at 560 nm.Viability and proliferation of PBMC (T cells) was quantified by Alamar Blue reduction for the SAg and BT systems. For PBMC viability (referred to as PBMC Cytotoxicity within the assay endpoint names), cells were plated (75,000/well in a 96-well plate) and then chemical samples added for 1 h before addition of activators, SEB and TSST-1 (20 ng/mL final concentration each). Cells were incubated for 90 h. Then, Alamar Blue (20 uL/well) (Invitrogen, Cat DAL1100) was added for 6 h, and the plates were read with a fluorescence microplate reader at 546/580 nm (excitation/emission). For PBMC proliferation, cells were plated and activated as above but incubated for only 16 h prior to addition of Alamar Blue. Plates were read after 6 h.
Regarding `Nc1ccc(-c2ccc(N)cc2)cc1`, the outcome was inactive.

`CCC(C)(CC)c1cc(NC(=O)c2c(OC)cccc2OC)on1`: the outcome was inactive.

On to `C=CC(=O)NCNC(=O)C=C`, for which the outcome was inactive.

For `COc1ccc(O)c(C(C)(C)C)c1`, the AC50 was 20 µM (active) and the result was inactive.

Turning to `ClC1=C(Cl)[C@]2(Cl)[C@@H]3[C@@H](Cl)[C@H]4O[C@H]4[C@@H]3C1(Cl)C2(Cl)Cl`, the result was inactive.

On to `CN(C)CCO`, for which the result was inactive.

As to `NS(=O)(=O)C(F)(F)C(F)(F)C(F)(F)C(F)(F)C(F)(F)C(F)(F)C(F)(F)C(F)(F)F`, the AC50 is 33.6 µM (active) and 48 µM (active) and 55.1 µM (active).

Consider `Cc1cc(O)ccc1Cl`, for which the result was inactive.

As for `CN(C)c1nc(=O)n(C2CCCCC2)c(=O)n1C`, the outcome was inactive.

Consider `C[C@]12CCC(=O)C=C1CC[C@@H]1[C@@H]2CC[C@]2(C)C(=O)CC[C@@H]12`, for which the result was inactive.

Take `Cc1cc2c3c(c1)C(c1ccccc1)=N[C@@H](NC(=O)c1ccncc1)C(=O)N3CC2`: the outcome was inactive.

With `Cc1cc(-c2ccc(N)c(C)c2)ccc1N`, the outcome was inactive.

Take `CC(C)(O)C(=O)Nc1ccc([N+](=O)[O-])c(C(F)(F)F)c1`: the outcome was inactive.

As to `ClC1=C(Cl)[C@]2(Cl)[C@@H]3[C@@H]4C[C@@H]([C@H]5O[C@@H]45)[C@@H]3[C@@]1(Cl)C2(Cl)Cl`, the outcome was inactive.

Take `Sc1ccccc1`: the result was inactive.

As to `Cc1cccc([N+](=O)[O-])c1`, the result was inactive.

As to `Cc1ccccc1O`, the outcome was inactive.

With `Oc1c(Cl)c(Cl)c(Cl)c(Cl)c1Cl`, the AC50 is 8 µM (active) and the result was inactive.

For `Nn1cnnc1`, the result was inactive.

For the compound `CCCN(CCC)N=O`, the result was inactive.

For `CCSC(=O)N(CC)C1CCCCC1`, the result was inactive.

For `O=NN(c1ccccc1)c1ccccc1`, the result was inactive.

Consider `CCOP(=S)(OCC)SCSC(C)(C)C`, for which the AC50 is 31.1 µM (active).

Regarding `CC(c1ccc(O)cc1)(c1ccc(O)cc1)c1ccc(O)cc1`, the result was inactive.

For the compound `CCCCCCCCCc1ccc(O)cc1`, the AC50 was 16.2 µM (active).

As to `Cc1ccccc1CO[C@@H]1C[C@@]2(C(C)C)CC[C@]1(C)O2`, the result was inactive.

In the case of `Oc1ccc(Cl)cc1Cl`, the result was inactive.

As to `CO/C=C(/C(=O)OC)c1ccccc1COc1cccc(C(F)(F)F)n1`, the AC50 was 1.17 µM (active).

Take `CCCCCCCCOC(=O)c1ccccc1C(=O)OCCCCCCCC`: the AC50 is 5.6 µM (active).

For the compound `COS(=O)(=O)OC`, the result was inactive.

As for `CC1=C2C[C@H]3[C@@H](CC=C4C[C@@H](O)CC[C@@]43C)[C@@H]2CC[C@]12O[C@@H]1C[C@H](C)CN[C@H]1[C@H]2C`, the result was inactive.

Regarding `Oc1ccc(C(c2ccc(O)cc2)(C(F)(F)F)C(F)(F)F)cc1`, the concentration at half-maximal activity (AC50) is 20.7 µM (active).

As to `CCC(C)(c1ccc(O)cc1)c1ccc(O)cc1`, the AC50 is 29.8 µM (active).

With `O=C(O)C(F)(F)C(F)(F)C(F)(F)C(F)(F)C(F)(F)C(F)(F)C(F)(F)C(F)(F)C(F)(F)F`, the AC50 is 29.8 µM (active) and 47.3 µM (active) and 51 µM (active).

Take `CC(C)C(=O)OCC(C)(C)C(OC(=O)C(C)C)C(C)C` (stereo not given): the result was inactive.

Take `Cc1ccccc1[N+](=O)[O-]`: the result was inactive.

Regarding `O=C(O)C(F)(F)C(F)(F)C(F)(F)C(F)(F)C(F)(F)F`, the outcome was inactive.

With `Clc1ccc(Cl)cc1`, the result was inactive.
